Assay results as given in publication PMC9838217, “Structure of SALL4 zinc finger domain reveals link between AT-rich DNA binding and Okihiro syndrome”.
Positions count from the first letter of the chain named.

target: T1, SALL4 ZFC4 WT (HT-SELEX) (Mus musculus, UniProt Q8BX22 870-940); assay: HT-SELEX; high values mean tight binding; conditions: protein: recombinant; vector His6-GST; dsDNA, one strand shown
T1 sequence: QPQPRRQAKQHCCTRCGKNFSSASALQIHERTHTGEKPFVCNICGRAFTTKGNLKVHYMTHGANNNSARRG
Outline: (§1)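 Residues 870–940 of mouse SALL4, forming zinc finger cluster 4, were expressed recombinantly, purified, and 1 µg was incubated with library DNA (1.5 µg first cycle, 200 ng later) in 100 µl of 10 mM Tris–HCl pH 7.5, 50 mM NaCl, poly(dI-dC) and DTT for 10 min at room temperature. Washed Ni2+ bead-captured complexes were PCR-amplified and reselected for up to 6 cycles in triplicate, and the products were sequenced on MiSeq and scanned for 6-mers. Binding signal is the fold change in each canonical k-mer's read fraction compared with the initial random library.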

Sequence	binding signal
ACATTG	1.17 ± 0.0218 fold-change vs cycle 0
AAGGTG	0.806 ± 0.0296 fold-change vs cycle 0
AACCTC	0.87 ± 0.0372 fold-change vs cycle 0
CGCTAA	0.488 ± 0.0307 fold-change vs cycle 0
CACGTC	0.427 ± 0.0304 fold-change vs cycle 0
GGTACC	0.421 ± 0.0151 fold-change vs cycle 0
CTTGTA	1.27 ± 0.0539 fold-change vs cycle 0
ATGCCA	0.517 ± 0.0281 fold-change vs cycle 0
GGTTCA	0.788 ± 0.0387 fold-change vs cycle 0
CACTAG	0.821 ± 0.0388 fold-change vs cycle 0
CTTAAA	1.73 ± 0.0848 fold-change vs cycle 0
AGTCAC	0.789 ± 0.043 fold-change vs cycle 0
CGATAA	1.17 ± 0.0894 fold-change vs cycle 0
TATCAA	2.32 ± 0.148 fold-change vs cycle 0
GTGACA	0.691 ± 0.0164 fold-change vs cycle 0
CATAAA	2.36 ± 0.2 fold-change vs cycle 0
AAGTCA	1.3 ± 0.0493 fold-change vs cycle 0
TAGCGA	0.54 ± 0.0286 fold-change vs cycle 0
AGATTG	1.29 ± 0.0269 fold-change vs cycle 0
AAACAT	1.93 ± 0.14 fold-change vs cycle 0

Sequence	binding signal
CTGAAC	0.859 ± 0.0362 fold-change vs cycle 0
CAGTAC	0.772 ± 0.0398 fold-change vs cycle 0
CTTATC	1.5 ± 0.0472 fold-change vs cycle 0
ATAGCG	0.516 ± 0.00601 fold-change vs cycle 0
AACGTT	1.19 ± 0.0242 fold-change vs cycle 0
CGTGAA	0.669 ± 0.0388 fold-change vs cycle 0
AGGAAC	0.86 ± 0.0507 fold-change vs cycle 0
CACGGA	0.395 ± 0.0417 fold-change vs cycle 0
AACGGG	0.4 ± 0.0225 fold-change vs cycle 0
CACTCC	0.513 ± 0.0257 fold-change vs cycle 0
AGACGA	0.675 ± 0.0154 fold-change vs cycle 0
ACAGAA	1.26 ± 0.036 fold-change vs cycle 0
ATCTTA	2.21 ± 0.106 fold-change vs cycle 0
GATAAA	2.01 ± 0.0629 fold-change vs cycle 0
CCATTA	1.33 ± 0.0471 fold-change vs cycle 0
ACCTGA	0.842 ± 0.0331 fold-change vs cycle 0
CCATCA	0.823 ± 0.0184 fold-change vs cycle 0
CTCAAG	0.858 ± 0.0354 fold-change vs cycle 0
ACTCGA	0.761 ± 0.0231 fold-change vs cycle 0
CCCAGA	0.431 ± 0.0214 fold-change vs cycle 0

target: T2, SALL4 ZFC4 R900W (HT-SELEX) (Mus musculus, UniProt Q8BX22 870-940, R900W); assay: HT-SELEX; high values mean tight binding; conditions: protein: recombinant; vector His6-GST; dsDNA, one strand shown
T2 sequence: T1 sequence with R31W
Outline: as §1

Sequence	binding signal
ACATTG	1.29 ± 0.0215 fold-change vs cycle 0
AAGGTG	0.944 ± 0.0313 fold-change vs cycle 0
AACCTC	0.961 ± 0.043 fold-change vs cycle 0
CGCTAA	0.562 ± 0.0185 fold-change vs cycle 0
CACGTC	0.52 ± 0.0494 fold-change vs cycle 0
GGTACC	0.521 ± 0.0308 fold-change vs cycle 0
CTTGTA	1.44 ± 0.0511 fold-change vs cycle 0
ATGCCA	0.565 ± 0.0177 fold-change vs cycle 0
GGTTCA	0.916 ± 0.0428 fold-change vs cycle 0
CACTAG	0.968 ± 0.0358 fold-change vs cycle 0
CTTAAA	1.87 ± 0.112 fold-change vs cycle 0
AGTCAC	0.9321 ± 0.00858 fold-change vs cycle 0
CGATAA	1.19 ± 0.0909 fold-change vs cycle 0
TATCAA	2 ± 0.128 fold-change vs cycle 0
GTGACA	0.813 ± 0.0124 fold-change vs cycle 0
CATAAA	1.79 ± 0.0666 fold-change vs cycle 0
AAGTCA	1.46 ± 0.0531 fold-change vs cycle 0
TAGCGA	0.613 ± 0.0291 fold-change vs cycle 0
AGATTG	1.41 ± 0.0315 fold-change vs cycle 0
AAACAT	1.88 ± 0.0797 fold-change vs cycle 0

Sequence	binding signal
CTGAAC	0.995 ± 0.0342 fold-change vs cycle 0
CAGTAC	0.92 ± 0.0398 fold-change vs cycle 0
CTTATC	1.62 ± 0.0833 fold-change vs cycle 0
ATAGCG	0.55 ± 0.0156 fold-change vs cycle 0
AACGTT	1.33 ± 0.0216 fold-change vs cycle 0
CGTGAA	0.776 ± 0.0286 fold-change vs cycle 0
AGGAAC	1.02 ± 0.0591 fold-change vs cycle 0
CACGGA	0.459 ± 0.0312 fold-change vs cycle 0
AACGGG	0.466 ± 0.0176 fold-change vs cycle 0
CACTCC	0.603 ± 0.0288 fold-change vs cycle 0
AGACGA	0.786 ± 0.0316 fold-change vs cycle 0
ACAGAA	1.37 ± 0.0837 fold-change vs cycle 0
ATCTTA	2.19 ± 0.133 fold-change vs cycle 0
GATAAA	1.92 ± 0.127 fold-change vs cycle 0
CCATTA	1.4 ± 0.0728 fold-change vs cycle 0
ACCTGA	1 ± 0.047 fold-change vs cycle 0
CCATCA	0.957 ± 0.0265 fold-change vs cycle 0
CTCAAG	1.02 ± 0.032 fold-change vs cycle 0
ACTCGA	0.839 ± 0.0214 fold-change vs cycle 0
CCCAGA	0.51 ± 0.0216 fold-change vs cycle 0

target: T3, SALL4 ZFC4 G921D (HT-SELEX) (Mus musculus, UniProt Q8BX22 870-940, G921D); assay: HT-SELEX; high values mean tight binding; conditions: protein: recombinant; vector His6-GST; dsDNA, one strand shown
T3 sequence: T1 sequence with G52D
Outline: as §1

Sequence	binding signal
ACATTG	1.28 ± 0.0251 fold-change vs cycle 0
AAGGTG	0.95 ± 0.0211 fold-change vs cycle 0
AACCTC	1.02 ± 0.0516 fold-change vs cycle 0
CGCTAA	0.667 ± 0.039 fold-change vs cycle 0
CACGTC	0.633 ± 0.0372 fold-change vs cycle 0
GGTACC	0.608 ± 0.0352 fold-change vs cycle 0
CTTGTA	1.33 ± 0.0845 fold-change vs cycle 0
ATGCCA	0.695 ± 0.0326 fold-change vs cycle 0
GGTTCA	0.966 ± 0.0244 fold-change vs cycle 0
CACTAG	0.987 ± 0.027 fold-change vs cycle 0
CTTAAA	1.65 ± 0.165 fold-change vs cycle 0
AGTCAC	0.975 ± 0.0241 fold-change vs cycle 0
CGATAA	1.15 ± 0.0473 fold-change vs cycle 0
TATCAA	1.87 ± 0.178 fold-change vs cycle 0
GTGACA	0.852 ± 0.0256 fold-change vs cycle 0
CATAAA	1.6 ± 0.121 fold-change vs cycle 0
AAGTCA	1.35 ± 0.0928 fold-change vs cycle 0
TAGCGA	0.72 ± 0.0193 fold-change vs cycle 0
AGATTG	1.38 ± 0.0773 fold-change vs cycle 0
AAACAT	1.72 ± 0.14 fold-change vs cycle 0

Sequence	binding signal
CTGAAC	1.01 ± 0.0412 fold-change vs cycle 0
CAGTAC	0.957 ± 0.0386 fold-change vs cycle 0
CTTATC	1.44 ± 0.0973 fold-change vs cycle 0
ATAGCG	0.681 ± 0.0378 fold-change vs cycle 0
AACGTT	1.24 ± 0.0303 fold-change vs cycle 0
CGTGAA	0.834 ± 0.041 fold-change vs cycle 0
AGGAAC	1.04 ± 0.0533 fold-change vs cycle 0
CACGGA	0.571 ± 0.0613 fold-change vs cycle 0
AACGGG	0.54 ± 0.0483 fold-change vs cycle 0
CACTCC	0.684 ± 0.0287 fold-change vs cycle 0
AGACGA	0.86 ± 0.0237 fold-change vs cycle 0
ACAGAA	1.3 ± 0.0881 fold-change vs cycle 0
ATCTTA	1.92 ± 0.224 fold-change vs cycle 0
GATAAA	1.69 ± 0.118 fold-change vs cycle 0
CCATTA	1.32 ± 0.097 fold-change vs cycle 0
ACCTGA	1.02 ± 0.0552 fold-change vs cycle 0
CCATCA	0.949 ± 0.0116 fold-change vs cycle 0
CTCAAG	1.04 ± 0.0506 fold-change vs cycle 0
ACTCGA	0.905 ± 0.00699 fold-change vs cycle 0
CCCAGA	0.583 ± 0.0525 fold-change vs cycle 0
